# High-throughput results: PubChem, The Scripps Research Institute Molecular Screening Center
# PME-1 primary: PME-1 inhibitors via competitive probe labeling, primary screen, biochemical, fluorescence polarization, FP-Rh probe, HTS; recombinant PME-1; inhibition, % at 5.9 µM; hit rate 0.53% among 320,000;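 active = inhibition above the campaign mean of all compounds plus 3 SD, cut at about 26% in these data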;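 note: competitive labeling of PME-1 active site by serine hydrolase directed probe; 0% = PME-1 with DMSO and 100% = wells lacking PME-1 enzyme; inhibitors block probe labeling so polarization falls and inhibition rises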
# PAD4 inh: human PAD4 inhibitors, primary screen, biochemical, fluorescence polarization, 1536-well format; Protein-arginine deiminase type-4 (Homo sapiens), Q9UM07; recombinant PAD4, RCA probe fluorescence polarization; inhibition, % at 6.36 µM; hit rate 0.41% among 330,000; AID 485272, 2010;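 active = percent inhibition above a cutoff equal to the mean of all tested compounds plus 3 SD, cut at about 15% in these data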;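 note: 0% = PAD4 with RCA probe and DMSO and 100% = probe without PAD4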
# Target sequence (Q9UM07 whole entry, looked up): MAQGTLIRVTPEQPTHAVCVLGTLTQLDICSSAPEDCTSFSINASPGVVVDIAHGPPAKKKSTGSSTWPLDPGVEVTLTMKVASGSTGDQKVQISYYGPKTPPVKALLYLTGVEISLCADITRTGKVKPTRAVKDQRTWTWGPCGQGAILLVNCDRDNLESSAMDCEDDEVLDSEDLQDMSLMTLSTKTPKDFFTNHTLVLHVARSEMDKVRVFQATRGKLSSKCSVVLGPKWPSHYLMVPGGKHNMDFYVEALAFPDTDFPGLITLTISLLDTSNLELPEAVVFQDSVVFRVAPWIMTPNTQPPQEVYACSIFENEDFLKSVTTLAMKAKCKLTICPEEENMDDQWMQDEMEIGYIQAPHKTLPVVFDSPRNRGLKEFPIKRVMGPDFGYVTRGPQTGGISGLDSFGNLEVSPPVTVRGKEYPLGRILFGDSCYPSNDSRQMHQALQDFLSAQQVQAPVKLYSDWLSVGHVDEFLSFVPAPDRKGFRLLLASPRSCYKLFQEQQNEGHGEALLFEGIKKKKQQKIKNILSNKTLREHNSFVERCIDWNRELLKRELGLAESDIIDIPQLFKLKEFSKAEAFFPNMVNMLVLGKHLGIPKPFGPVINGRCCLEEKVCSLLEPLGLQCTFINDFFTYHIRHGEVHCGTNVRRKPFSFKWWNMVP
# GSTO1 counter: inhibitors of recombinant GSTO1, primary screen, counter-screen for RBBP9 inhibitor project, biochemical, fluorescence polarization; Glutathione S-transferase omega-1 (Homo sapiens), P78417; hit rate 1.1% among 300,000; inhibition, % at 5.96 µM; activity-based probe fluorescence polarization;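 active = inhibition above the campaign mean inhibition plus 3 SD, cut at about 35% in these data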;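 note: 0% = GSTO1-1 with DMSO and 100% = wells lacking GSTO1-1 enzyme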
# Fam108B counter: mouse Fam108B serine hydrolase inhibitors, primary screen, counter-screen for RBBP9 inhibitor project, biochemical, fluorescence polarization | recombinant Fam108B, FP-Rh probe fluorescence polarization | inhibition, % at 9.51 µM | hit rate 0.33% among 300,000 | AID 1947, 2009;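 active = inhibition above the screen mean inhibition plus 3 SD, computed separately per campaign, cut at about 18% in these data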;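 note: inhibitors lower polarization as less probe binds the enzyme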
# LYPLA1 inh: LYPLA1 inhibitors, primary screen, counter-screen for PME1 inhibitor project, biochemical, fluorescence polarization, FP-Rh probe ABPP; AID 2174, 2009; recombinant LYPLA1; hit rate 0.16% among 320,000; inhibition, % at 5.9 µM;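 active = inhibition above the mean of all tested compounds plus 3 SD, set per campaign, cut at about 14% in these data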;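 note: inhibitors block serine hydrolase probe labeling of LYPLA1 so polarization falls; 0% = enzyme with DMSO and 100% = wells lacking LYPLA1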
# LYPLA2 inh: LYPLA2 inhibitors, primary screen, counter-screen for PME1 inhibitor project, biochemical, fluorescence polarization, FP-Rh probe ABPP. Acyl-protein thioesterase 2 (Homo sapiens), O95372. inhibition, % at 5.9 µM. hit rate 0.38% among 320,000. recombinant LYPLA2;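 active = inhibition above the screen-wide mean plus 3 SD, limit set per campaign, cut at about 26% in these data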;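 note: 0% = LYPLA2 with DMSO and 100% = wells lacking LYPLA2 enzyme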
# LYPLA2 confirm: LYPLA2 inhibitors, retest, confirmation, counter-screen for PME1 inhibitor project, biochemical, fluorescence polarization, FP-Rh probe ABPP; inhibition, % at 5.9 µM; hit rate 72% among 1,100; recombinant LYPLA2; AID 2232, 2010; shares compounds with LYPLA2 inh;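 active = mean inhibition across replicates above the hit cutoff set in the primary screen, cut at about 26% in these data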;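 note: blocked labeling of the enzyme by serine hydrolase FP-Rh probe lowers polarization; 0% = enzyme with DMSO and 100% = wells lacking LYPLA2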
# LYPLA2 ABPP: LYPLA2 inhibitors in proteome, late-stage follow-up, gel-based competitive ABPP, fluorescence, assay provider; shares compounds with LYPLA2 inh; rhLYPLA2 in mouse brain proteome, gel ABPP FP-Rh; inhibition, % at 20 µM; hit rate 30% among 150;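 active = inhibition of LYPLA2 enzyme probe labeling above about 50%, limit read from the data; inactive = inhibition below that limit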;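 note: loss of FP-Rh probe labeling of the LYPLA2 gel band measured as band density; 0% = DMSO only control band and 100% = blank gel background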
# Active calls of the source: *; · = no result given. Only some compounds are listed: those with a hit (about 1.8% of all), similar ones and a draw of the others.
SMILES,PME-1 primary,PAD4 inh,GSTO1 counter,Fam108B counter,LYPLA1 inh,LYPLA2 inh,LYPLA2 confirm,others
O=C(Cc1c(F)cccc1Cl)Nc1ccccc1-c1ccccc1,0,0,3,0,-2,-7,·,
CCN(CC(=O)Nc1cccc(C(C)=O)c1)S(=O)(=O)c1ccccc1,-2,-1,13,1,-2,1,·,
O=C(Nc1ccncc1)c1cccc(S(=O)(=O)N2CCN(c3ccc(F)cc3)CC2)c1,-5,-1,-5,-3,-11,40*,25,
COc1ccccc1NS(=O)(=O)c1cccc(NC(=O)CCNC(=O)c2ccccc2OC)c1,9,-1,·,·,-6,-9,·,
CN(C(=O)COC(=O)c1ccccc1NCc1ccco1)c1c(N)n(Cc2ccccc2)c(=O)[nH]c1=O,3,3,2,-1,-2,1,·,
Cc1ccccc1N=Nc1c(C)[nH]n(C(N)=S)c1=O,-3,-1,-4,4,-2,3,·,
CCOC(=O)c1sc(Nc2ccc(OCC)cc2)nc1C,3,1,11,1,-2,-2,·,
COc1cc(/C=N\NC(=O)c2ccccc2F)ccc1Oc1ccc([N+](=O)[O-])cn1,3,2,4,0,-2,31*,23,
COc1ccc(C(=O)Nc2ccc(N3CCN(C(=O)c4cccs4)CC3)cc2)cc1Br,3,-11,-10,1,4,29*,27*,
COc1ccc(CCN2C(=O)CC(Cc3ccccc3)C2=O)cc1OC (stereo not drawn),-8,5,6,2,1,7,·,
O=C(Cc1ccccn1)c1ccc(Cl)cc1,-1,-2,4,2,0,3,·,
COc1ccc(N2CCN(CCCNC(=O)c3cc4sccc4n3C)CC2)cc1,-1,0,1,1,4,33*,32*,
CCOc1cc(CN2CCN(c3cccc(C(F)(F)F)c3)CC2)ccc1O,2,2,0,1,4,28*,29*,
Cc1cc(C)cc(Oc2coc3cc(OC(=O)c4cccs4)ccc3c2=O)c1,-1,-1,17,-9,2,29*,18,
CN1c2ccccc2C(C)(C)C12CC(c1ccc(Cl)c(S(=O)(=O)N3CCCC3)c1)=NO2 (stereo not drawn),5,-2,5,-3,1,-1,·,
Cc1[nH]n(-c2ccccc2)c(=O)c1C(=O)c1ccc([N+](=O)[O-])cc1,-2,-19,-7,-3,-1,-3,·,
CCOC(=O)c1ccc(NC(=O)CC2S/C(=N/N=C3/NC(=O)CS3)NC2=O)cc1 (stereo not drawn),-2,3,33,-2,1,32*,2,
CCCCC(=O)Nc1cccc(C(=O)N/N=C/c2ccc(OC)cc2OC)c1,0,-8,3,-3,0,-3,·,
CC12CCC(c3c(C(=O)N4CCOCC4)nn(-c4ccccc4)c31)C2(C)C (stereo not drawn),4,-3,3,-1,7,28*,-3,
COc1cccc(CCN2CCC(CNS(=O)(=O)c3cc(-c4cc(C)no4)ccc3C)CC2)c1,-3,4,-7,-1,2,28*,35*,
Cc1ncc([N+](=O)[O-])n1CC(=O)Nc1ccccc1,-10,-6,-1,-6,-1,32*,38*,
CN=C1SC(CC(=O)Nc2ccc(F)cc2F)C(=O)N1/N=C(\C)c1cccc(OCC(=O)O)c1 (stereo not drawn),5,3,7,2,-1,26*,25,
CN(Cc1nc(-c2ccccn2)no1)S(=O)(=O)c1ccc(Cl)cc1,0,-4,0,0,2,28*,26*,
Cc1c(C(=O)Oc2ccc(F)cc2)sc2ncn(Cc3cccc(F)c3)c(=O)c12,-13,1,-3,1,4,35*,30*,
CCCS(=O)(=O)c1c(S(=O)(=O)CCC)c2c(C)cccn2c1C(N)=O,1,-2,0,0,3,1,·,
SMILES,PME-1 primary,PAD4 inh,GSTO1 counter,Fam108B counter,LYPLA1 inh,LYPLA2 inh,LYPLA2 confirm,others
COC(=O)c1ccc(C(=O)OC)c(NC(=O)CSc2n[nH]c(N)n2)c1,·,0,·,·,·,·,·,
O=C1COc2ccc(C(=O)COC(=O)c3ccc(Cl)cc3[N+](=O)[O-])cc2N1,3,-4,9,4,3,27*,33*,
Cc1ccc(NC(=O)CC2S/C(=N/N=C3/NC(=O)CS3)NC2=O)cc1 (stereo not drawn),-11,-1,14,2,0,-1,·,
COc1ccc(CC(=O)Oc2ccc(F)c(F)c2)cc1S(=O)(=O)N1CCOCC1,-1,0,8,3,5,7,·,
COc1cccc(-n2c(SCC(N)=O)nc3c([nH]c4ccccc43)c2=O)c1,4,-2,-3,0,2,174*,1,
CCCCCCC[N+](CC)(CC)CCCCc1ccc(Cl)cc1,-3,-1,0,4,2,35*,30*,
COc1ccc(N2CCN(C(=O)CSc3nc4[nH]ncc4c(=O)n3-c3cccc4ccccc34)CC2)cc1,1,-1,13,4,2,34*,30*,
Cn1nc([N+](=O)[O-])c(C(C#N)c2ccccn2)c(Cl)c1=O (stereo not drawn),8,4,8,7,2,0,·,
COc1ccc(CCNC(=S)N2CCC(C(=O)c3ccc(F)cc3)CC2)cc1OC,-6,4,1,2,6,27*,31*,
CNc1c(C(=O)O)ccc2c1C(=O)c1ccccc1C2=O,-2,0,2,-2,1,-3,·,
CCCCCC1CC(CC(=O)Nc2ccc([N+](=O)[O-])cc2)OC1=O (stereo not drawn),6,-4,5,0,3,35*,37*,
CC(C)=CC(=O)O[C@@H]1Cc2cc3ccc(=O)oc3cc2OC1(C)C,1,2,·,·,-2,0,·,
